# According to PubChem BioAssay AID651582 (Sanford-Burnham Center for Chemical Genomics, 2012):
# The campaign covered roughly 230,000 compounds. About 1,500 (0.65%) were called active.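 Rule for the calls: active = pattern-corrected inhibition of lipid staining of at least 50% with the nuclear-stain viability signal not falling by more than 50%; inactive = the rest, inconclusive results apart.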 This excerpt belongs to a sample that is enriched for actives.
# Test: TAG lipid buildup reduction in H9c2 cells – cell-based, uHTS, fluorescence, primary screen (AID 651582);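 for inhibition: 0% = DMSO wells and 100% = triacsin C control wells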
# Conditions: Nile Red lipid (TAG) fluorescence, at 12.5 µM, cells loaded with 200 µM oleic acid; DAPI nuclei signal change (viability), lower = more cytotoxic: measured here: DAPI nuclei count viability; inhibition: stronger effect = higher value
Structure (SMILES),"DAPI nuclei signal change (viability), lower = more cytotoxic [%]",inhibition
CC(C)C[C@H](CO)Nc1nc(N(C)c2cccc(Cl)c2)c2ncn(C(C)C)c2n1,-1.92,-3.43% (inactive)
Cc1c(NS(=O)(=O)c2cccc(C(=O)Nc3ccc(SC(F)F)cc3)c2)c(=O)n(-c2ccccc2)n1C,-2.02,-3.28% (inactive)
COC(=O)c1ccc(SCc2ccccc2)nc1,0.616,-5.84% (inactive)
CN(O)C(=S)c1ccccc1,-65.1,90.7% (inactive)
Cc1ccc(Sc2cc(N3CCOCC3)nc(-c3ccccc3)n2)cc1,-0.706,55.1% (active)
O=C(Nc1cccc(C(=O)O)c1)/C(=C\c1ccccc1)NC(=O)c1ccc(Br)o1,-3.36,6.66% (inactive)
Cc1ccsc1/C=N/Nc1ccc(Cl)nn1,-14,5.97% (inactive)
COc1ccc(C(=O)OCC(=O)Nc2cc(C)on2)cc1F,-5.17,7.73% (inactive)
CCOc1ccc(-n2c(O)c(/C=N/Nc3nnc(C)c(=O)[nH]3)c3ccccc3c2=O)cc1,5.58,-10.7% (inactive)
COc1ccc(OC)c2sc(NC(=O)C3COc4ccccc4O3)nc12 (stereo unspecified),-0.689,-1.03% (inactive)
C=CCC[C@H](Cc1ccc(F)cc1)C(=O)OC[C@H](C)NC(=O)[C@H](CC=C)CC(=O)N(CCO)Cc1ccccc1,-5.64,27.4% (inactive)
CCCn1c(N)c(C(=O)CSc2nnc3n2CCCCC3)c(=O)[nH]c1=O,5.45,-8.3% (inactive)
COC(C[C@H](O)CC(=O)COCc1ccccc1)OC,-39.1,53.8% (active)
Cc1onc(NC(=O)c2ccc([N+](=O)[O-])o2)c1Br,-38.7,59.1% (active)
Cc1cc(N2CCN(c3ccccc3)CC2)nc(N2CCOCC2)n1,-3.71,14.3% (inactive)
O=C(Nc1nc(-c2ccncc2)cs1)C1COc2ccccc2O1 (stereo unspecified),-38.7,50.4% (active)
COc1ccc(NC(=O)c2cc(-c3ccc(C)cc3)on2)cc1,4.01,-3.75% (inactive)
O=C(COC(=O)c1ccccn1)NNC(=O)c1ccc(Br)cc1,1.16,11.9% (inactive)
Cc1cc(NC(=O)CSc2nc3c(cc2C#N)CCCCC3)no1,24,6.4% (inactive)
CN(CC(=O)Nc1ccc(F)cc1)C(=O)c1ccc(-c2ccc(Cl)cc2)o1,0.479,-10.2% (inactive)
COc1ccc(Nc2ccc3ccccc3c2)cc1,8.55,8.64% (inactive)
COc1ccc(CNC(=O)CNC(=O)c2sc3ccccc3c2Cl)cc1OC,-2.17,10.6% (inactive)

Structure (SMILES),"DAPI nuclei signal change (viability), lower = more cytotoxic [%]",inhibition
COc1ccccc1C1C2=C(COC2=O)Nc2cc3c(cc21)OCO3 (stereo unspecified),-19.2,58.6% (active)
Cn1cncc1C#Cc1c(-c2ccsc2)sc2ccccc12,7.19,-0.161% (inactive)
CC(C)C(=O)N1CCC2(CC1)Oc1ccc(F)cc1C(=O)C21CC(c2ccccc2)=NO1 (stereo unspecified),-26.9,60% (active)
O=C1Nc2ccc(Br)cc2/C1=N/N=C/C1=C(N2CCOCC2)C(=C\c2ccccc2)/CC1,-30.7,142% (active)
COC(=O)C1C(=O)c2c([nH]c(C(=O)OCCSC)c2C)CC1C (stereo unspecified),-3.66,1.54% (inactive)
Cc1nc2ccc(C(=O)O)cc2[nH]1,7.29,-10.7% (inactive)
COc1ccc2sc(-c3ccc(S(C)(=O)=O)cc3)c(-c3ccc(C(N)=O)cc3)c2c1,-5.68,33.1% (inactive)
CC(C)CCOc1ccc(C(=O)Nc2cc(S(=O)(=O)N3CCOCC3)ccc2N2CCOCC2)cc1,-52.3,65.1% (inactive)
COc1ccc(Oc2c(Cl)cnn(-c3ccccc3)c2=O)cc1,2.85,-4.37% (inactive)
Cc1cccc(NC(=O)c2ccc([N+](=O)[O-])o2)c1,-57.9,80.8% (inactive)
Cc1cc(N/N=C\c2ccc(Br)cc2)nc(-n2nc(C)cc2C)n1,-21.7,59% (active)
COc1ccc(NC(=O)CSc2nnc(C3CC3)n2C)cc1S(=O)(=O)N1CCCCC1,9.15,-10.9% (inactive)
CC1=C(C(=O)N(C)C)CC(CC(=O)NCCc2ccccn2)C(=O)N1CCC1=CCCCC1 (stereo unspecified),-8.79,-1.46% (inactive)
COc1cccc(CNc2nc3cc(-c4csc5ccccc45)sc3c(=O)n2C)c1,4.67,6.4% (inactive)
Cc1nc2c(OCC(=O)C(C)(C)C)cccn2c1N(C)Cc1cccs1,21.8,-5.32% (inactive)
COc1ccc2sc(-c3ccc(N(C)C)cc3)c(-c3ccc4cc[nH]c4c3)c2c1,224,24.3% (inactive)
CC(=O)Nc1cccc(-c2ccnc3c2CC(C)(C(=O)NCc2ccco2)O3)c1 (stereo unspecified),-40.5,43.4% (inactive)
O=C(CSc1nc2ccc(Nc3nc(N4CCOCC4)nc(N4CCOCC4)n3)cc2s1)NCc1ccco1,-0.911,54.6% (active)
Cc1ccc(Cc2c(-c3ccccc3)nc3ccc(Cl)cn23)cc1,0.00442,-0.293% (inactive)
Cc1nnc(N/N=C/c2ccccn2)[nH]c1=O,-33.8,53.3% (active)
CCOC(=O)Cc1ncccc1C(=O)Nc1ccc(OC(F)(F)F)cc1,-10.3,-0.736% (inactive)
